# Results taken from PubChem BioAssay AID1159580 (chemical genetic matrix, 2015).
# Screen size: about 5,500 compounds; about 2,000 (36%) were called active. About 18% were inconclusive and are not listed. The list shows a part of the results. Unmarked numbers belong to inactive results. Cut-off read from the data, not from the text of the source: active = normalized growth mostly below about 0.91 (no sharp cut-off); inconclusive = no clear call, values can overlap the other calls; inactive = mostly above about 0.92.
# Test: chemical genetic growth profiling, strain panel (AID 1159580);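 note: tested at 20 µM; growth read once vehicle control cultures reached saturation at 30 °C; 1 = growth at the plate median or of vehicle wells; lower values mean less growth of the strain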
# Conditions: growth OD
# [1] = S. cerevisiae deletion strains, locus YDL101C, strain DUN1, hits give low values
# [2] = S. cerevisiae deletion strains, locus YHR030C, strain SLT2, hits give low values
compound,measurement,setting,value
CCOC(=O)NC(=S)NC12CC3CC(CC(C3)C1)C2,normalized growth,"S. cerevisiae deletion strains, locus YAR019C, strain CDC15, hits give low values",0.978
same,normalized growth,"S. cerevisiae deletion strains, locus YBL105C, strain PKC1, hits give low values",0.983
same,normalized growth,"S. cerevisiae deletion strains, locus YBR135W, strain CKS1, hits give low values",0.977
same,normalized growth,"S. cerevisiae deletion strains, locus YBR136W, strain MEC1, hits give low values",0.962
same,normalized growth,"S. cerevisiae deletion strains, locus YBR160W, strain CDC28, hits give low values",0.984
same,normalized growth,"S. cerevisiae deletion strains, locus YDL017W, strain CDC7, hits give low values",0.982
same,normalized growth,"S. cerevisiae deletion strains, locus YDL028C, strain MPS1, hits give low values",0.978
same,normalized growth,[1],0.979
same,normalized growth,"S. cerevisiae deletion strains, locus YDL108W, strain KIN28, hits give low values",0.957
same,normalized growth,"S. cerevisiae deletion strains, locus YDL132W, strain cdc53, hits give low values",0.971
same,normalized growth,"S. cerevisiae deletion strains, locus YDL214C, strain PRR2, hits give low values",0.875
same,normalized growth,"S. cerevisiae deletion strains, locus YDR052C, strain DBF4, hits give low values",0.993
same,normalized growth,"S. cerevisiae deletion strains, locus YDR054C, strain cdc34, hits give low values",0.967
same,normalized growth,"S. cerevisiae deletion strains, locus YDR226W, strain ADK1, hits give low values",0.975
same,normalized growth,"S. cerevisiae deletion strains, locus YDR477W, strain SNF1, hits give low values",0.894
same,normalized growth,"S. cerevisiae deletion strains, locus YER123W, strain YCK3, hits give low values",0.827
same,normalized growth,"S. cerevisiae deletion strains, locus YER133W, strain GLC7, hits give low values",0.86
same,normalized growth,"S. cerevisiae deletion strains, locus YFL009W, strain cdc4, hits give low values",0.972
same,normalized growth,"S. cerevisiae deletion strains, locus YFL029C, strain CAK1, hits give low values",0.974
same,normalized growth,"S. cerevisiae deletion strains, locus YFR003C, strain YPI1, hits give low values",0.981
same,normalized growth,"S. cerevisiae deletion strains, locus YFR019W, strain FAB1, hits give low values",0.955
same,normalized growth,"S. cerevisiae deletion strains, locus YFR028C, strain CDC14, hits give low values",0.97
same,normalized growth,"S. cerevisiae deletion strains, locus YGR040W, strain KSS1, hits give low values",0.872
same,normalized growth,"S. cerevisiae deletion strains, locus YGR052W, strain FMP48, hits give low values",0.947
same,normalized growth,"S. cerevisiae deletion strains, locus YGR092W, strain DBF2, hits give low values",0.787
same,normalized growth,[2],0.897
same,normalized growth,"S. cerevisiae deletion strains, locus YHR079C, strain IRE1, hits give low values",0.915
same,normalized growth,"S. cerevisiae deletion strains, locus YHR082C, strain KSP1, hits give low values",0.946
same,normalized growth,"S. cerevisiae deletion strains, locus YHR205W, strain SCH9, hits give low values",0.965
same,normalized growth,"S. cerevisiae deletion strains, locus YIL147C, strain SLN1, hits give low values",0.981
same,normalized growth,"S. cerevisiae deletion strains, locus YJL095W, strain BCK1, hits give low values",0.964
same,normalized growth,"S. cerevisiae deletion strains, locus YJL128C, strain PBS2, hits give low values",0.953
same,normalized growth,"S. cerevisiae deletion strains, locus YJL157C, strain FAR1, hits give low values",0.865
same,normalized growth,"S. cerevisiae deletion strains, locus YJR016C, strain ILV3, hits give low values",0.985
same,normalized growth,"S. cerevisiae deletion strains, locus YJR066W, strain TOR1 (second series), hits give low values",0.789
same,normalized growth,"S. cerevisiae deletion strains, locus YJR066W, strain TOR1, hits give low values",0.903
same,normalized growth,"S. cerevisiae deletion strains, locus YKL048C, strain ELM1, hits give low values",0.968
same,normalized growth,"S. cerevisiae deletion strains, locus YKL067W, strain YNK1, hits give low values",0.896
same,normalized growth,"S. cerevisiae deletion strains, locus YKL101W, strain HSL1, hits give low values",0.923
same,normalized growth,"S. cerevisiae deletion strains, locus YKL193C, strain SDS22, hits give low values",0.982
same,normalized growth,"S. cerevisiae deletion strains, locus YKL203C, strain TOR2, hits give low values",0.958
same,normalized growth,"S. cerevisiae deletion strains, locus YLR113W, strain HOG1, hits give low values",0.926
same,normalized growth,"S. cerevisiae deletion strains, locus YLR133W, strain CKI1, hits give low values",0.934
same,normalized growth,"S. cerevisiae deletion strains, locus YLR403W, strain SFP1, hits give low values",0.851
same,normalized growth,"S. cerevisiae deletion strains, locus YML070W, strain DAK1, hits give low values",0.878
same,normalized growth,"S. cerevisiae deletion strains, locus YMR001C, strain CDC5, hits give low values",0.973
same,normalized growth,"S. cerevisiae deletion strains, locus YMR205C, strain PFK2 (second series), hits give low values",0.917
same,normalized growth,"S. cerevisiae deletion strains, locus YMR277W, strain FCP1, hits give low values",0.977
same,normalized growth,"S. cerevisiae deletion strains, locus YNL006W, strain LST8, hits give low values",0.971
same,normalized growth,"S. cerevisiae deletion strains, locus YNL020C, strain ARK1, hits give low values",0.901
same,normalized growth,"S. cerevisiae deletion strains, locus YNL161W, strain CBK1, hits give low values",0.987
same,normalized growth,"S. cerevisiae deletion strains, locus YNL183C, strain NPR1, hits give low values",0.939
same,normalized growth,"S. cerevisiae deletion strains, locus YNL207W, strain RIO2, hits give low values",0.97
same,normalized growth,"S. cerevisiae deletion strains, locus YNL222W, strain SSU72, hits give low values",0.982
same,normalized growth,"S. cerevisiae deletion strains, locus YNL307C, strain MCK1 (second series), hits give low values",0.881
same,normalized growth,"S. cerevisiae deletion strains, locus YOL078W, strain AVO1, hits give low values",0.972
same,normalized growth,"S. cerevisiae deletion strains, locus YOL136C, strain PFK27, hits give low values",0.898
same,normalized growth,"S. cerevisiae deletion strains, locus YOR061W, strain CKA2, hits give low values",0.845
same,normalized growth,"S. cerevisiae deletion strains, locus YOR119C, strain RIO1, hits give low values",0.934
same,normalized growth,"S. cerevisiae deletion strains, locus YOR231W, strain MKK1, hits give low values",0.926
same,normalized growth,"S. cerevisiae deletion strains, locus YOR329C, strain SCD5, hits give low values",0.984
same,normalized growth,"S. cerevisiae deletion strains, locus YPL031C, strain PHO85, hits give low values",0.87
same,normalized growth,"S. cerevisiae deletion strains, locus YPL153C, strain RAD53, hits give low values",0.863
same,normalized growth,"S. cerevisiae deletion strains, locus YPL204W, strain HRR25, hits give low values",0.876
same,normalized growth,"S. cerevisiae deletion strains, locus YPL209C, strain IPL1, hits give low values",0.981
same,normalized growth,"S. cerevisiae deletion strains, locus YPL256C, strain CLN2, hits give low values",1
same,normalized growth,"S. cerevisiae deletion strains, locus YPR025C, strain CCL1, hits give low values",0.982
same,normalized growth,"S. cerevisiae deletion strains, locus YPR106W, strain ISR1, hits give low values",0.992
same,normalized growth,"S. cerevisiae deletion strains, locus YPR111W, strain DBF20, hits give low values",0.996
same,normalized growth,"S. cerevisiae deletion strains, strain NNK1, hits give low values",0.988
same,normalized growth,"S. cerevisiae deletion strains, strain TSCII, hits give low values",0.971
CCOC(=O)c1cc(-c2ccc(N)cc2)oc1C,normalized growth,"S. cerevisiae deletion strains, locus YAL013W, strain DEP1, hits give low values",0.943
same,normalized growth,"S. cerevisiae deletion strains, locus YBR229C, strain ROT2, hits give low values",0.95
same,normalized growth,"S. cerevisiae deletion strains, locus YCL061C, strain MRC1, hits give low values",0.891 (active)
same,normalized growth,[1],0.927
same,normalized growth,"S. cerevisiae deletion strains, locus YDL134C, strain PPH21, hits give low values",0.939
same,normalized growth,"S. cerevisiae deletion strains, locus YDR150W, strain NUM1, hits give low values",0.822
same,normalized growth,"S. cerevisiae deletion strains, locus YEL061C, strain CIN8, hits give low values",0.59 (active)
same,normalized growth,"S. cerevisiae deletion strains, locus YGR078C, strain PAC10, hits give low values",0.942
same,normalized growth,"S. cerevisiae deletion strains, locus YGR229C, strain SMI1, hits give low values",0.964
same,normalized growth,[2],0.351 (active)
same,normalized growth,"S. cerevisiae deletion strains, locus YHR087W, strain rtc3, hits give low values",0.96
same,normalized growth,"S. cerevisiae deletion strains, locus YJR043C, strain POL32, hits give low values",0.952
same,normalized growth,"S. cerevisiae deletion strains, locus YJR075W, strain HOC1, hits give low values",0.963
same,normalized growth,"S. cerevisiae deletion strains, locus YKL190W, strain CNB1, hits give low values",0.869 (active)
same,normalized growth,"S. cerevisiae deletion strains, locus YLR039C, strain RIC1, hits give low values",0.414 (active)
same,normalized growth,"S. cerevisiae deletion strains, locus YLR058C, strain SHM2 (second series), hits give low values",0.961
same,normalized growth,"S. cerevisiae deletion strains, locus YLR085C, strain ARP6, hits give low values",0.458 (active)
same,normalized growth,"S. cerevisiae deletion strains, locus YLR262C, strain YPT6, hits give low values",0.385 (active)
same,normalized growth,"S. cerevisiae deletion strains, locus YML094W, strain GIM5, hits give low values",0.806 (active)
same,normalized growth,"S. cerevisiae deletion strains, locus YMR219W, strain ESC1, hits give low values",0.959
same,normalized growth,"S. cerevisiae deletion strains, locus YMR263W, strain SAP30, hits give low values",0.889
same,normalized growth,"S. cerevisiae deletion strains, locus YMR307W, strain GAS1, hits give low values",0.548 (active)
same,normalized growth,"S. cerevisiae deletion strains, locus YNL153C, strain GIM3, hits give low values",0.66 (active)
same,normalized growth,"S. cerevisiae deletion strains, locus YNL298W, strain CLA4 (second series), hits give low values",0.783 (active)
same,normalized growth,"S. cerevisiae deletion strains, locus YNL322C, strain KRE1, hits give low values",0.973
same,normalized growth,"S. cerevisiae deletion strains, locus YNR030W, strain Alg12, hits give low values",0.885 (active)
same,normalized growth,"S. cerevisiae deletion strains, locus YPL055C, strain LGE1, hits give low values",0.749 (active)
same,normalized growth,"S. cerevisiae deletion strains, locus YPL241C, strain CIN2, hits give low values",0.483 (active)
same,normalized growth,"S. cerevisiae deletion strains, locus YPR135W, strain CTF4, hits give low values",0.611 (active)
same,normalized growth,"S. cerevisiae strains, strain wild type, hits give low values",0.923
